Laboratory results: PubChem BioAssay
Active and inactive are the calls of the source.

Assays:
[1] = system: Plasmodium falciparum Sir2 (PF13_0152, Sir2A); experiment: Plasmodium falciparum Sir2A binding compounds – biochemical, small-molecule microarray, 635 nm fluorescence, primary screen (AID 1098); conditions: fluorescence 635 nm, higher = more signal;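 also: score merges spot fluorescence intensity with its signal-to-noise ratio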
[2] = probe aDKK1 binding to arrayed compounds – biochemical, biotinylated probe, 635/667 nm fluorescence, primary screen (AID 1099); conditions: small-molecule microarray, higher = more signal;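 also: score merges 667nm spot fluorescence with signal to noise across triplicate slides; reference of the scale not given here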
[3] = probe aCHRDL2 binding to arrayed compounds – biochemical, biotinylated probe, 635/667 nm fluorescence, primary screen (AID 1100); conditions: small-molecule microarray, higher = more signal
[4] = change in splice reporter luminescence, either direction, cell-based, HEK293, spliceosome inhibition project, primary screen (AID 1101); conditions: HEK293 splicing luciferase reporter, 24 h, higher = more signal, called active from +8 up or from −8 down;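 also: HEK293 cells carrying a splicing-competent luciferase reporter gene; test concentration not given here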
[5] = target: Fibroblast growth factor 10 (Homo sapiens) (UniProt O15520); experiment: compounds binding fibroblast growth factor 10 – biochemical, small-molecule microarray, 635 nm fluorescence, primary screen (AID 1102); conditions: FGF10 binding, fluorescence 635 nm, higher = more signal
[6] = system: glycogen synthase kinase-3 (GSK3A per assay name; protocol says GSK3B); experiment: compounds binding glycogen synthase kinase-3 – biochemical, small-molecule microarray, 635 nm fluorescence, GSK3A, primary screen (AID 1103); conditions: fluorescence 635 nm, higher = more signal; also: the record names both GSK3A and GSK3B
[7] = target: Epidermal growth factor receptor (Homo sapiens) (UniProt P00533); experiment: compounds binding epidermal growth factor receptor – biochemical, small-molecule microarray, 635 nm fluorescence, primary screen (AID 1104); conditions: EGFR binding, higher = more signal;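 also: score merges 667 nm emission intensity with spot signal to noise over triplicate slides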
[8] = target: Follistatin-related protein 3 (Homo sapiens) (UniProt O95633); experiment: compounds binding follistatin-related protein 3 – biochemical, small-molecule microarray, 635 nm fluorescence, primary screen (AID 1105); conditions: FSTL3 binding, higher = more signal;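 also: score merges emission near 667 nm and signal to noise per printed spot across three slides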
[9] = target: Dickkopf-related protein 1 (Homo sapiens) (UniProt O94907); experiment: small molecules binding DKK1 protein – biochemical, small-molecule microarray, 635 nm fluorescence scan, primary screen (AID 1106); conditions: higher = more signal;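 also: score merges emission near 667 nm with signal to noise over three replicate slides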
[10] = system: Inhibin beta A chain (activin A); experiment: small molecules binding activin A – biochemical, small-molecule microarray, 635 nm fluorescence scan, primary screen (AID 1107); conditions: INHBA, higher = more signal;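 also: mouse activin A protein probed at 4.33 µg/mL on printed slides; score merges bound-protein fluorescence near 667 nm with spot signal-to-noise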

Sequence of Epidermal growth factor receptor (Homo sapiens) (P00533 whole entry, looked up): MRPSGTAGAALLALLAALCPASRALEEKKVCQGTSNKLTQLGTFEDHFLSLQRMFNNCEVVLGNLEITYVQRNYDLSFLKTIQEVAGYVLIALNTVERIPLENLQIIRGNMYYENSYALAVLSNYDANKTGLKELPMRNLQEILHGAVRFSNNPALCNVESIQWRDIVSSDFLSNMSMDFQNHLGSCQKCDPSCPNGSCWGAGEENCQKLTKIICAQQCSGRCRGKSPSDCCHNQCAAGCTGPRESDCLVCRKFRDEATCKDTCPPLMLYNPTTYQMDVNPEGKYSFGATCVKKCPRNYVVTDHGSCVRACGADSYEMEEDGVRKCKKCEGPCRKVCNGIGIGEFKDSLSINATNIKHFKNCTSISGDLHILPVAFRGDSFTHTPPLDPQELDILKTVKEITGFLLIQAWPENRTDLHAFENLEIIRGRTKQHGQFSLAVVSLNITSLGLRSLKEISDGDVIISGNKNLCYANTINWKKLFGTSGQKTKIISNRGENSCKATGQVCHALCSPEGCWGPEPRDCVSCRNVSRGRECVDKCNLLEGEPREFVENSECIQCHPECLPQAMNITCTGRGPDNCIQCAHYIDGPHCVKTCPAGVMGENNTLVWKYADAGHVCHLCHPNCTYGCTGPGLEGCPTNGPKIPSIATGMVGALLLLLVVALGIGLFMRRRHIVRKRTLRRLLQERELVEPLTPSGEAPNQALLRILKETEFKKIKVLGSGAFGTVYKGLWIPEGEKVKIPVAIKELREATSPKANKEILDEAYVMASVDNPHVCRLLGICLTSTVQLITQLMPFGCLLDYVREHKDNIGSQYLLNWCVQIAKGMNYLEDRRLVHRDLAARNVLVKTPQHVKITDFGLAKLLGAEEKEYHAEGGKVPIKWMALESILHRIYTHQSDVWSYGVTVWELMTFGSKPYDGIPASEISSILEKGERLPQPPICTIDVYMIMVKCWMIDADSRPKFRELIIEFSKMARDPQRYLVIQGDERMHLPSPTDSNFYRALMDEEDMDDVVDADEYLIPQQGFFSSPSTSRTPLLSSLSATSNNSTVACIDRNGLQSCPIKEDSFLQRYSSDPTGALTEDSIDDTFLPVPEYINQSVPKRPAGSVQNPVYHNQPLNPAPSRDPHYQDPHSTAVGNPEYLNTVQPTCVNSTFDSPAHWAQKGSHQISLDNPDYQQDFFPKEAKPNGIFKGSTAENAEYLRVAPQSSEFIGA
Sequence of Dickkopf-related protein 1 (Homo sapiens) (O94907 whole entry, looked up): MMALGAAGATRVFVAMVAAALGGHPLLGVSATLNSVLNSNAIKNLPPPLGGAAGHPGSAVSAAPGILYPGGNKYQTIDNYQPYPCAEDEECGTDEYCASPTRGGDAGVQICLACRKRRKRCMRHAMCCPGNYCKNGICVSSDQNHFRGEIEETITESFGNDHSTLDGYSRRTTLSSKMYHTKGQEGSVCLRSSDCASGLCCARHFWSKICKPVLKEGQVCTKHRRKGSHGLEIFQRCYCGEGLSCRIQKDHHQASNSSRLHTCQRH
Sequence of Fibroblast growth factor 10 (Homo sapiens) (O15520 whole entry, looked up): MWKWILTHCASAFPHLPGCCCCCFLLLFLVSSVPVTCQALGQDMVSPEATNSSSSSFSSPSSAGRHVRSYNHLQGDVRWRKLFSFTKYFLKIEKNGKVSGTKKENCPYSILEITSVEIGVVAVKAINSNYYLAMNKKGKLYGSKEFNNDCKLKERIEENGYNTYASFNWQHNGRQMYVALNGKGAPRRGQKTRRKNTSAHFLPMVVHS
Sequence of Follistatin-related protein 3 (Homo sapiens) (O95633 whole entry, looked up): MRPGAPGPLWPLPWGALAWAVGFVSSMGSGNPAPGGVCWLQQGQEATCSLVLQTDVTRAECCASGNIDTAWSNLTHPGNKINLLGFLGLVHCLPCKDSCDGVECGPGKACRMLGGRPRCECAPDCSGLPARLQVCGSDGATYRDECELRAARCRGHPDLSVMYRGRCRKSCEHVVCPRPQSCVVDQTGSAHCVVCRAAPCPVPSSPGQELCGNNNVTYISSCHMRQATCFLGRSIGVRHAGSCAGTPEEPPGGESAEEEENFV

SMILES	composite z-score [1]	composite z-score [2]	composite z-score [3]	z-score [4]	composite z-score [5]	composite z-score [6]	composite z-score [7]	composite z-score [8]	composite z-score [9]	composite z-score [10]
C=CCN1Cc2ccccc2C[C@@]2(COC(c3ccc(OCCCO)cc3)=N2)C1=O	1.03	1.02	1.15	-1.13 (inactive)	0.489	0.597	0.437	0.68	0.644	1.59
C=CC[C@]1(C(=O)NCCN2CCOCC2)N=C(c2ccc(OCCCO)cc2)O[C@H]1c1ccccc1N=[N+]=[N-]	0.529	1.22	1.31	-0.448 (inactive)	1.08	0.287	0.327	1.05	0.283	1.6
CN(C)CCCCCCNC(=O)[C@@H]1C[C@@H]2C(=O)NCC(=O)N2[C@@H]1c1cccc(OCCO)c1	1.39	0.156	-0.0688	0.0236 (inactive)	1.34	1.36	0.654	1.48	1.28	0.433
CCCCN1CC=CC23O[C@@H]4/C=C\CCCOC(=O)C4[C@H]2C(=O)N(C(C)CO)[C@@H]3C1=O (stereo not given in full)	1.62	-0.292	-0.305	-0.577 (inactive)	-0.319	-0.969	-0.154	-0.43	0.326	0.788
C=CCNC(=O)[C@@H]1[C@H]2C(=O)O[C@H](c3ccccc3)[C@H](c3ccccc3)N2[C@H](c2ccccc2OCCO)[C@@]12C(=O)N(C(=O)OCCOC)c1ccc(C#CCC(C(=O)OC)C(=O)OC)cc12	1.89	2	1.09	-0.235 (inactive)	1.43	1.31	1.25	1.5	1.34	1.33
COc1ccc([Si](C)(C)[C@H]2[C@H](CCO)O[C@@]3(C(=O)N(Cc4ccccc4)c4ccc(N5C(=O)COc6ccccc65)cc43)[C@@H]2C)cc1	1.12	0.0649	0.521	-1.56 (inactive)	0.305	-0.965	-0.5	-0.207	-0.214	0.241
COCCCNC(=O)[C@@]1(C)c2ccccc2C(=O)N(Cc2ccccc2)[C@H]1c1ccc(CO)cc1	1.43	-0.0769	1.02	-0.626 (inactive)	-0.398	-0.595	-0.848	-1.03	-1.76	-0.79
COC(=O)C(CC#Cc1ccc2c(c1)[C@]1(C(=O)N2)[C@H](C(=O)N2CCCCCCC2)[C@H]2C(=O)O[C@H](c3ccccc3)[C@H](c3ccccc3)N2[C@@H]1c1ccccc1OCCO)C(=O)OC	2.14	3.1	1.75	0.13 (inactive)	1.47	1.47	1.96	1.73	2.58	1.79
C=C(COC)/C(=C/C[C@H](OC(C)=O)c1ccccc1OCCO)c1cnc2ccccc2c1	0.279	-0.0732	-0.0887	0.11 (inactive)	1.16	0.521	0.486	1.41	0.743	1.85
NC(=O)NCC#Cc1ccc2c(c1)[C@]1(C(=O)N2)[C@H](C(=O)NC[C@H](O)c2ccccc2)[C@H]2C(=O)O[C@H](c3ccccc3)[C@H](c3ccccc3)N2[C@@H]1c1ccccc1OCCO	1.3	-0.0611	0.729	-0.416 (inactive)	0.588	-0.425	0.143	-0.0845	-1.04	0.286
O=C(NCC(O)CO)[C@@]1(Cc2ccccc2)N=C(c2ccc(OCCCO)cc2)O[C@H]1c1ccccc1 (stereo not given in full)	0.616	1.15	1.36	-0.395 (inactive)	0.698	0.591	-1.2	-0.378	-0.72	0.661
CN(C)CCCC[C@@H]1NC(=O)[C@H]2C[C@@H](C(=O)NCCCCCNC(=O)CS)[C@@H](c3ccc(O)cc3)N2C1=O	0.133	0.0417	0.308	1.1 (inactive)	-1.2	-0.53	-0.483	-1.39	-0.653	0.0182
C=CCN1C(=O)[C@]2(COC(c3ccc(OCCCO)cc3)=N2)Cc2ccccc21	1.31	0.16	0.946	-0.556 (inactive)	0.261	0.678	0.145	0.232	-0.169	1.13
NC(=O)[C@]1(Cc2ccccc2)N=C(c2ccc(OCCCO)cc2)O[C@@H]1c1ccccc1	0.647	1.2	0.751	-0.072 (inactive)	0.61	0.0914	-0.722	-0.144	-0.109	0.558
O=C1O[C@@H](c2ccccc2)[C@@H](c2ccccc2)N2[C@@H](c3ccc(O)cc3)[C@]3(C(=O)Nc4ccccc43)[C@@H](C(=O)N3CCCCCCC3)[C@H]12	2.02	2.5	1.53	-1.29 (inactive)	1.03	1.32	1.27	1.58	1.56	1.98
CCCC[C@H]1OB(O)C[C@H]2C1=C(COc1ccccc1)C[C@H]1C(=O)N(Cc3ccccc3)C(=O)[C@H]12	0.412	-0.154	-0.283	-0.788 (inactive)	0.509	0.103	-0.248	0.581	0.193	0.78
COc1ccc(C(=O)Nc2cccc(CN3C(=O)[C@@]4(O[C@@H](CCn5cc([C@H](O)c6ccccc6)nn5)[C@H]([Si](C)(C)c5ccc(OC)cc5)[C@H]4C)c4ccccc43)c2)cc1	1.19	0.142	0.634	-1.46 (inactive)	1.21	0.175	-0.219	0.206	0.249	1.16
O=C1O[C@H](c2ccccc2)[C@H](c2ccccc2)N2[C@H]1[C@@H](C(=O)N1CCCCCCC1)[C@]1(C(=O)Nc3ccc(C#CC4=CCCCC4)cc31)[C@H]2c1ccc(O)cc1	2.14	3.14	1.72	-0.944 (inactive)	1.67	1.5	2.04	1.69	2.71	2.04
C=C(CCCC)C(=O)CC[C@@H](OC(=O)c1ccccc1-c1ccccc1C(=O)O)c1ccc(CO)o1	0.628	-0.0075	-0.301	0.716 (inactive)	1.22	1.1	-0.183	0.818	1.03	1.01
C=CC[C@@]1(C(=O)NCc2ccccc2)N=C(c2ccc(OCCCO)cc2)O[C@@H]1c1ccccc1CN=[N+]=[N-]	1.1	0.9	0.953	0.147 (inactive)	1.15	0.0389	-0.282	0.849	0.0805	0.835
COc1cc2c(cc1O)C(c1ccc(CN3CCCC3)cc1)N(Cc1sc3ccccc3c1Cl)CC2 (stereo not given)	1.41	0.0829	0.234	-0.478 (inactive)	0.514	-0.111	0.521	0.988	1.12	1.35
CCCNC(=O)[C@@]1(c2ccc([N+](=O)[O-])cc2)CC(=O)N(CC23CC4CC(CC(C4)C2)C3)[C@@H]1c1ccc(CO)cc1I	0.441	0.563	0.195	1.58 (inactive)	0.193	0.588	0.27	0.236	0.0305	0.655
